Data published in PubChem BioAssay AID652031 (The Scripps Research Institute Molecular Screening Center, 2013).
In all, about 16,000 compounds went through this assay and about 70 (0.4%) were called active. This is one part of a sample in which actives are shown more often than they occur. Rule as the data show it: active = inhibition above about 50%; inactive = the rest.

Molecular target: Kappa-type opioid receptor (Homo sapiens) (UniProt P41145)
Test: blocks the human kappa opioid receptor, Maybridge compounds (AID 652031)
Conditions: OPRK1 cells, antagonist mode, fluorescence readout; at 9 µM; hits give high values

Sequence of Kappa-type opioid receptor (Homo sapiens) (P41145 whole entry, looked up): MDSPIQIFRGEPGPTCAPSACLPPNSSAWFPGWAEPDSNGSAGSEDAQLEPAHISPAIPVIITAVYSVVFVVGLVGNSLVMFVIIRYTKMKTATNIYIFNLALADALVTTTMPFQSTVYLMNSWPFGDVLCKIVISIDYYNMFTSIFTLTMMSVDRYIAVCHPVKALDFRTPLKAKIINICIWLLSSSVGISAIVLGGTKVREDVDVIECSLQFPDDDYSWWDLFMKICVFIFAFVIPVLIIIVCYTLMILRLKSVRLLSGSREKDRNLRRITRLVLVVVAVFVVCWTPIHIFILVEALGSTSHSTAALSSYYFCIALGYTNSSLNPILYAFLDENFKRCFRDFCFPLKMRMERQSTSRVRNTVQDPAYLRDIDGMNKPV

Structure (SMILES) | inhibition
O=C(NC(=O)C1CCN(c2ncccc2[N+](=O)[O-])CC1)Nc1ccc(Cl)cc1 | -2% (inactive)
c1ccc(-c2nsc(N3CCNCC3)n2)cc1 | 1.1% (inactive)
O=c1[nH]cc(Br)c(=O)[nH]1 | 6.1% (inactive)
CC(C)(C)c1cc(NC(=O)/C(C#N)=C/c2cccc(Cl)c2Cl)c(C(N)=O)s1 | -7.1% (inactive)
O=c1o[nH]c(-c2ccccc2)c1N=Nc1c(F)cccc1Cl | 4.9% (inactive)
COC(=O)c1cccc(CSc2ncccc2C(=O)O)c1 | 15.2% (inactive)
CSc1sc(C(N)=O)cc1C#N | 6.9% (inactive)
O=c1c2c(nc3nc[nH]n13)CCC2 | -20.2% (inactive)
COC(C)(OC)c1ccc(C#N)c(=S)[nH]1 | -2.3% (inactive)
Clc1cncc(Cl)c1N/N=C/C1CC2C=CC1C2 (stereo not given) | 1.3% (inactive)
O=C(N/N=C/c1cccs1)C(=O)Nc1ccc(Cl)c(Cl)c1 | -4.8% (inactive)
CN(n1cnc2ccccc2c1=O)S(=O)(=O)c1cc(Cl)sc1Cl | 4.5% (inactive)
CC(=O)OCc1ccc(COC(C)=O)c(OC(C)=O)c1OC(C)=O | -15.9% (inactive)
COC(=O)c1cnc(N2CCCN(C(=O)C3COc4ccccc4O3)CC2)nc1C(F)(F)F (stereo not given) | -8.4% (inactive)
O=C1C(Cl)=C(Oc2cc(Cl)c(Cl)cc2Cl)C(=O)c2ccccc21 | 21.4% (inactive)
CC(C)S(=O)(=O)c1cscc1N/C=C(/C#N)C(=O)C1CC1 | 14.8% (inactive)
CCCc1nc(N)ncc1C(=O)OCC | -2.5% (inactive)
Cc1ccc([N+](=O)[O-])c(C(=O)NCC(=O)O)c1 | -15.5% (inactive)
COc1ccc(/C(C)=N/Nc2c([N+](=O)[O-])cc(C(F)(F)F)cc2[N+](=O)[O-])cc1CC#N | -23.7% (inactive)
O=C(NNC(=S)Nc1ccccc1Cl)c1ccc(OC(F)(F)F)cc1 | 19.8% (inactive)
O=C(O)c1nccnc1C(=O)NCCSCc1c(F)cccc1Cl | 2.6% (inactive)
CCOC(=O)CN1C(=O)/C(=C\c2ccc(C)o2)N=C1c1ccccc1 | 3.1% (inactive)

Structure (SMILES) | inhibition
Cc1ccc2c(c1)C(=O)C(=O)S2 | -13.9% (inactive)
Cc1cc(-c2noc(-c3cccs3)n2)no1 | -20.2% (inactive)
C=CCn1c(SCC(=O)Nc2nnc(-c3cccs3)s2)nnc1-c1ccco1 | 8.8% (inactive)
CCN(CCN1C(=O)CCC1=O)c1cccc(NC(C)=O)c1 | -3.7% (inactive)
CCc1cnc(NS(=O)(=O)c2cc(Cl)sc2Cl)nc1-c1c(F)cccc1F | 1.8% (inactive)
O=C(c1ccccc1I)c1c[nH]c2ccccc12 | 2.4% (inactive)
O=S(=O)(c1ccc(Cl)s1)N1CCN(c2ccccc2)CC1 | -14.3% (inactive)
COC(=O)/C=C/c1cn(C2OCC(CO)C2O)c(=O)[nH]c1=O (stereo not given) | -22% (inactive)
C/C(=N\NC(=S)Nc1cccc(F)c1)c1ccco1 | 14.4% (inactive)
O=c1cc(-c2ccccc2)sc2ccc(Cl)cc12 | -5.7% (inactive)
CC(=O)c1nnc2cc(C)nn2c1C | 28.9% (inactive)
COC(=O)C1=C(NNc2ncc(Cl)cc2C(F)(F)F)CSC1 | -2.3% (inactive)
c1ccc(C2=NCCN=C2c2ccccc2)cc1 | -1.9% (inactive)
O=C(c1ccc(F)cc1)C1CCN(Cc2cn[nH]c2-c2ccccc2)CC1 | -2.9% (inactive)
CSc1cccc(NC(=O)C(=O)NCCc2ccccn2)c1 | 17.5% (inactive)
CCOC(=O)c1nnc2c(Br)c(C)nn2c1C | 3.1% (inactive)
Cc1ccc(S(=O)(=O)NNC(=S)NC(C)(C)C)cc1 | -0.7% (inactive)
O=C(CN1CCOCC1)NNC(=O)c1cccs1 | 9.5% (inactive)
FC(F)(F)c1cnc(NN=C2CCSCC2)c(Cl)c1 | -7.6% (inactive)
COc1ccc2c(OC(C)=O)coc2c1 | -6.7% (inactive)
CCOC(=O)COc1cccc2c(C)cc(=O)oc12 | -1.5% (inactive)
N#CCc1ccc(OC(=O)c2cccnc2)cc1 | -6.4% (inactive)

Structure (SMILES) | inhibition
CN(C)NC(=O)c1csnc1-c1c(Cl)cccc1Cl | 36.6% (inactive)
N#Cc1ccc(Oc2ccc(Cl)cc2)c([N+](=O)[O-])c1 | 5.4% (inactive)
O=C(Nc1ccc(I)cc1Cl)C(=S)NCc1cccs1 | -3.3% (inactive)
Cn1cnc(S(=O)(=O)Nc2ccc3[nH]ccc3c2)c1 | -0.5% (inactive)
CN(C)c1cc(-c2cc(Cl)sc2Cl)oc(=O)c1Cl | -5% (inactive)
O=C(Nc1ccccc1)N1CCN(Cc2ccccc2)CC1 | 8.5% (inactive)
O=[N+]([O-])c1ccc2ncccc2c1-n1cccc1 | -23.5% (inactive)
CO/N=C(/C)c1ccc2c(c1)CCO2 | 10.8% (inactive)
CCOC(=O)c1cc(C)n(-c2cccc([N+](=O)[O-])c2)c1-c1ccccc1 | -0.8% (inactive)
Cc1nc(C(F)(F)F)ccc1C(=O)NCCNc1ncccc1C(F)(F)F | -36.9% (inactive)
Cc1nc2sc(-c3ccccc3)cc2c(=O)o1 | -0.4% (inactive)
CCCN(CCC)S(=O)(=O)c1ccc(C(=O)Oc2c(C)cccc2OC)cc1 | -3.1% (inactive)
CC(C)(C)C(=O)Nc1c(Br)c(C2CC2)nn1-c1ccccc1 | 4.1% (inactive)
COC(=O)c1cc(C(N)=O)c(SC)s1 | 8.2% (inactive)
CSc1nc(-n2nc(C)cc2C)nc(-c2ccco2)c1C#N | -17.5% (inactive)
N#Cc1cn(-c2cccc(C(F)(F)F)c2)c(=O)n(Cc2ccc(Cl)cc2)c1=O | -10.4% (inactive)
COC(=O)c1ccccc1N(C)C(=O)c1cc(OC)c(OC)c(OC)c1 | 2.6% (inactive)
O=C(Nc1ccc(OCc2ccccc2)cc1)Nc1ccc2c(c1)C(=O)OC2 | -8.9% (inactive)
CCOC(=O)Cc1nc(N)ncc1C(=O)OCC | 17.3% (inactive)
CN(C)c1cccc2c1c(NC(=O)Nc1ccc(OCc3ccccc3)cc1)nn2C | 60.6% (active)
CC(CC(=O)O)Oc1ccc(Cl)cc1[N+](=O)[O-] (stereo not given) | -0.1% (inactive)
